According to ChEMBL document CHEMBL4513216, “Probing the Open Global Health Chemical Diversity Library for Multistage-Active Starting Points for Next-Generation Antimalarials” (ACS Infect Dis, 2020):
Hit rate of the full screen: of about 69,000 compounds, about 8,600 (12%) showed an effect of 50% or more. For the sample, strong results were picked, then their nearest neighbours and some compounds at random.

What follows are compounds tested on Plasmodium berghei (assay: Screen against P. berghei liver stage (PbLuc), transformed with Luciferase, at 10uM). Settings: tested at 10 uM.
Format: functional, HepG2

Point of comparison: `Cc1cnc(CN(Cc2ccc(C#N)cc2F)C2CCN(C)C2)o1` (stereo not given), INHIBITION -40.7%. Against it:
- COc1ccc(C)cc1CN(Cc1ncc(C)o1)C1CCN(C)C1 (stereo not given) — higher, 23.7%
- CC(=O)N(Cc1ncc(C)o1)C1CCN(Cc2ccccc2F)C1 (stereo not given) — higher, -19.9%
- Cc1cnc(CN(C)C2CCN(Cc3ccc(Cl)s3)C2)o1 (stereo not given) — higher, 60%
- CC(C)c1cnc(CN(C)C2CCN(CCS(C)(=O)=O)C2)o1 (stereo not given) — higher, 38.5%
- Cc1cnc(CN(C)C2CCN(Cc3cnc(C)s3)C2)o1 (stereo not given) — higher, 23.1%
- CCc1cnc(CN(C)C2CCN(CCS(C)(=O)=O)C2)o1 (stereo not given) — higher, 36.8%
- Cc1cnc(CN(Cc2ccc(Cl)s2)C2CCN(C)C2)o1 (stereo not given) — higher, 51.2%
- CC(=O)N(Cc1ncc(C)o1)C1CCN(Cc2cccnc2)C1 (stereo not given) — higher, 31.9%
- Cc1cnc(CN(C)C2CCN(Cc3sc(C)nc3C)C2)o1 (stereo not given) — higher, 21.6%
- CCS(=O)(=O)CCN1CCC(N(C)Cc2ncc(C)o2)C1 (stereo not given) — higher, 74.4%
- CC(=O)N(Cc1ncc(C)o1)C1CCN(Cc2ccc(F)c(F)c2)C1 (stereo not given) — higher, 68.9%
- CN(C)c1ccc(C(=O)NCc2ccc(N3CCOCC3)cc2)cn1 — higher, 12%
- Cc1n[nH]c(C2CN(C(=O)CCOCC(F)(F)F)CCO2)n1 (stereo not given) — higher, 13.6%
- CC(=O)N1CCOCC2(CCN(Cc3ccc(C)s3)CC2)C1 — higher, 20.2%
- CS(=O)(=O)N1CCO[C@@H]2CN(C(=O)N3CCCC3)CC[C@@H]2C1 — higher, 43.9%
- O=C(c1cc2c(s1)CCCC2)N1CCc2nc(C3CCCN3)ncc2C1 (stereo not given) — higher, 49.6%
- Cc1nn2cccnc2c1C(=O)N1CCCC(n2ccnc2C)C1 (stereo not given) — higher, 2.3%
- COc1ccccc1-c1cc(C(=O)N(C)C)c2cnn(C)c2n1 — higher, -8.9%
- CCOCCCNc1ncc(-c2cccc(F)c2)c(-c2nccn2C)n1 — higher, 8.12%
- Cn1ccnc1-c1nc(NC2CCCC2)ncc1-c1cccc(F)c1 — higher, 63.8%
- COCCNc1ncc(-c2cccc(F)c2)c(-c2nccn2C)n1 — higher, 25.8%
- COc1nn(C)c2c1CCCN(C(=O)c1cscn1)C2 — higher, 51.2%
- COc1nn(C)c2c1CCCN(C(=O)c1c[nH]cn1)C2 — higher, 14%
- COc1nn(C)c2c1CCCN(C(=O)c1cnccn1)C2 — higher, 18.6%
- CCCn1nccc1NC(=O)CN1CCCC1c1cccn1C (stereo not given) — higher, 25.1%
- Cc1cc(C)cc(N2CCN(Cc3cccnc3)CC2=O)c1 — higher, 41.5%
- O=C1NCC2(CCCN(Cc3ccc(Cl)s3)C2)Oc2ccccc21 (stereo not given) — higher, 43.7%
- O=C1CC2(CCN(Cc3ccc(-c4ccccc4)s3)C2)C(=O)N1 (stereo not given) — higher, 21.2%
- O=C1CC2(CCN(Cc3ccc(Cl)s3)C2)C(=O)N1 (stereo not given) — higher, 61.6%
- O=C(Cc1ccccn1)N1CCc2ncnc(NC3CCC3)c2CC1 — higher, 38.5%
- CCc1nc(C)c(C(=O)NCCN2CCN(C(C)=O)CC2)s1 — higher, 22.3%
- Cc1nn(C)cc1CN1CCc2c(nc(-c3ccccn3)[nH]c2=O)C1 — higher, 38.8%
- COc1cc2c(cc1OC)C(=O)C(Sc1nncn1C)C2 (stereo not given) — higher, 6.67%
- Cc1cccc(C)c1NC(=O)c1cccc(CN2CCCC2C)c1 (stereo not given) — higher, 41.5%
- CC1CN(C)CCN1Cc1cccc(C(=O)NCc2ccco2)c1 (stereo not given) — higher, -5.9%
- CC1CCCN1Cc1cccc(C(=O)Nc2ccc3c(c2)CCC3=O)c1 (stereo not given) — higher, 58.6%
- CC1CCCN1Cc1cccc(C(=O)Nc2ccc3[nH]c(=O)oc3c2)c1 (stereo not given) — higher, 74.7%
- COc1ccc(NC(=O)c2cccc(CN3CCCC3C)c2)cc1OC (stereo not given) — higher, 42.6%
- O=C(NCc1ccco1)c1cccc(CN2CCCC2CO)c1 (stereo not given) — higher, 5.58%
- COc1cccc(CN(C)C(=O)CCC(=O)c2ccccc2)c1OC — higher, -16.9%
- COc1ccc(CN(C)C(=O)CCC(=O)c2cccs2)c(OC)c1OC — higher, 50.1%
- CCN(C)C(=O)CCC(=O)c1cccs1 — higher, 40.2%
- COCCN1CCC(CN(CC2CCCO2)C(=O)CCC(F)(F)F)CC1 (stereo not given) — higher, 6.67%
- COc1ccc(N(c2ccc(OC)cc2)c2ccc(C(=O)O)s2)cc1 — higher, 69.3%
- CCC(=O)Nc1nnc(CCOc2ccc(OC)cc2)s1 — higher, 40%
- COc1ccc(N(c2ccc(C)cc2)c2ccc(C(=O)O)s2)cc1 — higher, 27.8%
- COc1cncc(-n2ccnc2-c2ccc(C(=O)O)s2)c1 — higher, 14.6%
- COc1ccc(N(c2ccccc2)c2ccc(C(=O)O)s2)cc1 — higher, 66.4%
- Cc1ccc(OCc2ccc(C(=O)O)s2)cc1C — higher, -32.9%
- Cc1nc(N2CCCC2)ncc1-c1cc(O)n2ncnc2n1 — higher, 16.8%
- CN1CCCCC1(C)C(=O)N1CCC(c2ccccn2)CC1 (stereo not given) — higher, 19.825%
- OC(COCc1ccco1)CN1CCc2c(ncn2C2CC2)C1 (stereo not given) — lower, -58.7%
- Cn1ccnc1C(=O)N1CCOC(Cc2ccc(Cl)cc2)C1 (stereo not given) — higher, 47.2%
- CN(CCCC1CCCO1)S(=O)(=O)NCc1ccccc1 (stereo not given) — higher, 16.1%
- O=S(=O)(CCC1CCCO1)NCc1ncc(-c2ccccc2)o1 (stereo not given) — higher, 20%
- Cc1cnc(CNS(=O)(=O)CCC2CCCO2)o1 (stereo not given) — higher, 57.7%
- C=c1ccoc1=C1NN=C(CNCCn2cccn2)O1 — higher, 34.1%
- CC(=O)N1CCC2(CC1)CN(CC(C)C)CC21CCNC1=O (stereo not given) — higher, -33.1%
- O=C(NCc1ccoc1)NC1CCCN(c2ncccn2)C1 (stereo not given) — higher, -22.1%
- CCOC1CCN(C(=O)c2csc(S(N)(=O)=O)c2)CC1 — higher, 62.4%
- CC1CCCN(C(=O)c2csc(S(N)(=O)=O)c2)CC1 (stereo not given) — higher, 11.5%
- CCCOC1CCCN(C(=O)c2csc(S(N)(=O)=O)c2)C1 (stereo not given) — higher, 0.991%
- CCc1nnc2n1CC(CNCc1nc(C)c(C)o1)CC2 (stereo not given) — higher, -8.22%
- Cc1ccc(CNC(=O)N2CCCC(NS(C)(=O)=O)C2)cc1 (stereo not given) — higher, 9.64%
- Cc1noc([C@]23COC[C@H]2CN(C(=O)COC2CCCC2)C3)n1 — higher, -5.89%
- CCOCC(=O)N1C[C@@H]2COC[C@]2(c2nc(C)no2)C1 — higher, 63.8%
- Cc1noc([C@]23COC[C@H]2CN(C(=O)CN(C)C)C3)n1 — higher, 46.6%
- COCCN1CCc2ncnc(N(C)C)c2CC1 — higher, 33.5%
- CN(C)Cc1ccnc(C2CN(CCCc3ccccc3)CCO2)n1 (stereo not given) — higher, 42.6%
